Test results as given in PubChem BioAssay (NCI).
The panel holds about 83,000 compounds, 20% with a hit somewhere; the sample as a whole holds those more often.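 Single-concentration screen, 48 h exposure, 96-well plates. Endpoint: percent growth. Below 10 = active.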 A number with no mark means an inactive call. Active and inactive are the calls of the source.

These molecules were tested on RPMI-8226 leukemia (assay: NCI-60 one-dose screen, 48 h (100 = growth as untreated, 0 = no growth, -100 = all killed)). Details: 10 µM unless noted.
Method: Growth inhibition of the RPMI-8226 human tumor cell line is measured as a screen for anti-cancer activity. Cells are grown in 96 well plates and exposed to the test compound for 48 hours. Compounds are tested at a single concentration, which is 10^-5 M for most compounds. The reported endpoint is percent growth (GI% or GIPRCNT), where numbers from 0 - 100% represent growth inhibition, and numbers from -100% - 0 represent cell death. For example, a value of 40 represents 60% growth inhibition. A value of 0 means no net growth occurred over the course of the experiment. A value of -40 indicates 40% of cells at the beginning of the experiment died by the end of the experiment. A value of -100 means all cells are dead at the end of the experiment.
NCI-60 Human Tumor Cell Lines Screen was performed using the standard one-dose NCI protocol, which is described in more detail at https://dtp.cancer.gov/discovery_development/nci-60/default.htm.
Compounds with GIPRCNT values below 10 were considered active. Activity score was based on GIPRCNT using the following formula: […]
Score is 0 for GIPRCNT values of 100 or above, 50 for GIPRCNT values of 0, and 100 for GIPRCNT values of -100.

Compound | growth
O=C(Nc1ccc(Oc2ccc(F)cc2)c(Cl)c1)c1cccnc1 | 87.3%
O=C1Nc2ccccc2/C1=C/C(=N/c1nnc(-c2ccc(Cl)cc2)s1)c1ccccc1 | -14.4% (active)
CC/C=C\C[C@H](O)C/C=C1/C(=O)C=C[C@@H]1C/C=C\CCCC(N)=O | 6.43% (active)
CCN(CC)CCC(=O)c1ccc(OC)c2ccccc12 | 8.95% (active)
N#Cc1c(N)nc(N)nc1Nc1ccc(Br)cc1 | 97%
COc1c2ccccc2c(OC)c2[nH]c(=O)ccc12 | 55.2%
COc1ccc(-c2cc(-c3cccnc3)nc3sc4c(=O)n(-c5ccc(C)cc5)nnc4c23)cc1OC | 99.7%
Cn1cc(-c2nc(-c3c[nH]c4ccccc34)cs2)c2cccnc21 | 14.4%
O=C(Nc1ccc(Nc2cc(Nc3ccccc3)ncn2)cc1)Nc1cc(C(F)(F)F)ccc1F | 65.1%
O=C1OC2C(I)C3CC2C1C3c1ccccc1 (stereo not given) | 106%
C#Cc1nc2ccccc2c(=O)[nH]1 | -22.2% (active)
COc1ccc(-c2cc(=O)[nH]c3c(OC)c4ccccc4c(OC)c23)cc1 | 4.21% (active)
Fc1ccc(Cc2ccc(F)cc2)cc1 | 108%
CC(=O)CC(C)(C)c1ccc(Cl)cc1 | 98.3%
Nc1cc2ccncc2c2ccccc12 | 84.1%
C=C1C(=O)O[C@H]2[C@H]1CC/C(Cn1cc(Cn3ccc4cc(Cl)ccc43)nn1)=C\CC[C@@]1(C)O[C@@H]21 | -42.3% (active)
CCN(CC)CC(O)CNc1c2ccc([N+](=O)[O-])cc2nc2cc(OC)c(OC)cc12 (stereo not given) | -13.8% (active)
COc1ccc(C(=O)c2sc3nc(-c4ccccc4OC)ccc3c2N)cc1OC | 19.7%
CN[C@@]12CC3(C=CC(=O)C=C3)O[C@]1(Cc1ccc(OC)cc1)N(C)C(=O)N2 | 17.2%
O=C([C@@H](COCc1ccccc1)N1C(=O)[C@@H](N2C(=O)OC[C@@H]2c2ccccc2)[C@H]1/C=C/c1ccccc1)N1CCC(CCN2CCCCC2)CC1 | 65.2%

Compound | growth
COc1ccccc1N1CCN(CCn2c(=O)c3c(c4ccccc4n3C)n(C)c2=O)CC1 | 109%
O=[N+]([O-])c1cccc(C2CC(c3ccccc3)=Nc3ccccc3S2)c1 (stereo not given) | 16.1%
COc1cc(-c2c3sc(=O)[nH]c3nc3c2c(=O)[nH]n3C(C)C)cc2c1OCO2 | 124%
CC[n+]1ccc2c(c1)C(=O)c1nccc3c1c-2nc1ccccc13 | 66.2%
CCOC(=O)c1cnc2ccc(OC)cc2c1Nc1cccc(S(=O)(=O)NC)c1 | 51.6%
c1ccc(-c2nc(N3CCOCC3)c3c4c(sc3n2)CCCCC4)nc1 | 35.5%
CS(=O)(CCCCN=C=S)=NC(=O)c1c(F)c(F)c(F)c(F)c1F (stereo not given) | -3.75% (active)
COc1ccc(-c2cc(-c3ccc(N(C)C)cc3)nc(NC(=O)c3ccncc3)n2)cc1 | 93%
COc1ccc(C/C(C)=C(\c2ccc(Cl)cc2)c2ccc(OCCN3CCCCCC3)cc2)cc1 | 54.3%
COc1ccc(/C=c2/c(=O)[nH]c3nc4sc(C)c(C)c4c(=O)n23)cc1 | 82.9%
CCOC(=O)C(Cc1cc(I)c(O)c(I)c1)NC(=O)c1ccccc1 (stereo not given) | 89.5%
C=CC[N+]1(CC)CCN=C1CCCCCCCCCCCCCCCCC (stereo not given) | -54.7% (active)
COc1ccc2nc3cc(Cl)ccc3c(N3CCN(c4ccnc(N5CCN(C)CC5)n4)CC3)c2c1 | 11.2%
COc1ccc2nc3cc(Cl)ccc3c(N3CCN(c4nccc(NCc5ccccc5)n4)CC3)c2c1 | 63.2%
Cn1cc(-c2ccc(-c3cn(C)c4ncccc34)[nH]2)c2cccnc21 | 31.9%
CC(C)Oc1nc2c(c(=O)n(C)c(=O)n2C)n1C | 105%
O=c1[nH]c(-c2ccccn2)nc2sc3c(c12)CCCCC3 | 40.2%
O=C1C=CC(=O)N1c1ccc(Cc2ccc(N3C(=O)C=CC3=O)cc2)cc1 | 81.6%
CCN(CC)CC(C)Nc1ccc([N+](=O)[O-])c2sc3ccccc3c(=O)c12 (stereo not given) | -29.7% (active)
CN(C)CCCC(=O)Nc1ccc(Cn2nnc3c2C(=O)c2nnn(Cc4ccc(NC(=O)CCCN(C)C)cc4)c2C3=O)cc1 | 76.1%
